Assay results from PubChem BioAssay (NCATS).
Inconclusive results are not listed. A number with no mark means an inactive call. Calls follow the shape of the dose curve; as a rule, active = well fitted curve in the direction sought with a large enough effect; inconclusive = small, poorly fitted or top-dose-only effect, or another doubt; inactive = no such curve, though single readings can be large; an effect the other way counts as inactive or inconclusive. *1 amine or outer side, *2 acyl side, *3 side chain or, on linkers, in order; H or OH if unused. Where a SMILES comes first, the peptide text is derived from it. Bridges are numbered along the chain shown (N, C = ends). [ ]: non-standard residue; d: D form. The star is where a group is joined. ξ: configuration not given here. X10 = NC1=NCCC(C(N[*:1])C(=O)[*:2])N1; ΔAla(3-NHCONH2) = NC(=O)NC=C(N)C(=O)O; ξβ3hOrn = NCCCC(N)CC(=O)*; Dap = NC[CH](N)C(=O)O

System: not listed separately
Assay: qHTS to identify inhibitors of the type 1 interferon - major histocompatibility complex class I in skeletal muscle: primary screen against the NCATS Pharmaceutical Collection (AID 1347407);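 also: luminescence of HiBiT knocked into endogenous HLA-B as interferon-induced MHC class I level; % is scaled to controls: 0 for no effect and ±100 for the full control effect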
Conditions: human skeletal muscle cells, IFN-b-induced MHC-I HiBiT luminescence, 24 h; series mostly up to 45.9 µM; activity change, negative = inhibition: at the top concentration
Method in brief: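 HLA-B HiBiT myoblasts, dexamethasone-free growth medium + 4 ng/ml IFN-b; compounds pinned 1 h after seeding, […] from 46 uM; 24 h, 37 C, 5% CO2; lytic HiBiT detection, 10 min RT, luminescence.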

First: COc1c(C)c2c(c(O)c1C/C=C(\C)CCC(=O)OCCN1CCOCC1)C(=O)OC2
Second: CCOC(=O)c1ccc(NC(=O)CN2CCCCC2)cc1
The “activity change, negative = inhibition” value of the first is lower: -24.4% for the first, 2.13% for the second.

Going from `N=C(N)c1ccc(OCCCOc2ccc(C(=N)N)cc2)cc1` to `COc1ccc(-n2nc(CCC(=O)N(C)O)cc2-c2ccc(Cl)cc2)cc1`, the “activity change, negative = inhibition” value rises from -14.8% to -5.78%.

Going from `Cc1onc(-c2c(Cl)cccc2Cl)c1C(=O)Cl` to `CC(=O)Nc1ccn(C2COC(COC(=O)c3ccccc3)O2)c(=O)n1` (stereo not given), the “activity change, negative = inhibition” value falls from 5.07% to -1.19%.

Compared with `CN1CCCN(C(c2ccccc2)c2ccc(Cl)cc2)CC1` (stereo not given), `c1ccc(C(O[C@H]2CCCN(CCc3ccc4c(c3)OCO4)C2)c2ccccc2)cc1` is higher in “activity change, negative = inhibition” value: -25.5% for the first, -1.64% for the second.

Going from `O=C(O)CCC(=O)OC[C@@H](NC(=O)C(Cl)Cl)[C@H](O)c1ccc([N+](=O)[O-])cc1` to `CC(=O)N(CC(O)CO)c1c(I)c(C(=O)NCCO)c(I)c(C(=O)NCC(O)CO)c1I` (stereo not given), the “activity change, negative = inhibition” value rises from -2.25% to 4.5%.

Compared with `CCCCOCCOC(=O)c1cccnc1`, `OCc1cccnc1` is higher in “activity change, negative = inhibition” value: 3.54% for the first, 4.42% for the second.

Going from `CC(C)(C)C(O)/C=C/c1ccc2c(c1)OCO2` (stereo not given) to `CC(CCc1ccc2c(c1)OCO2)NN` (stereo not given), the “activity change, negative = inhibition” value rises from -9.23% to 9.95%.

First: CC(=O)CC/C=C(\C)CC/C=C(\C)CC/C=C(\C)CCC=C(C)C
Second: CO[C@@H]1[C@@H](OC)[C@H](C)[C@@](O)(CC(=O)O)O[C@H]1[C@H](C)[C@H]1O[C@@]2(CC[C@@](C)([C@H]3CC[C@@](C)([C@@H]4O[C@@H]([C@H]5O[C@](C)(O)[C@H](C)C[C@@H]5C)C[C@@H]4OC4C[C@H](OC)[C@@H](OC)[C@H](C)O4)O3)O2)C[C@H](O)[C@H]1C (stereo not given in full)
The “activity change, negative = inhibition” value of the first is higher: 15.3% for the first, 0.78% for the second.

Compared with `C[C@@H](C1=C(CCN(C)C)Cc2ccccc21)c1ccccn1`, `c1ccc2c(c1)CCc1ccccc1N2` is higher in “activity change, negative = inhibition” value: -17.6% for the first, 21.5% for the second.

First: CO/N=C(/C(=O)N[C@@H]1C(=O)N2C(C(=O)[O-])=C(C[n+]3ccn4ncccc43)CS[C@H]12)c1nsc(N)n1
Second: CC(C)(C)C1CCC(CC2=C(O)c3ccccc3C(=O)C2=O)CC1 (stereo not given)
The “activity change, negative = inhibition” value of the first is lower: -19.9% for the first, 5.03% for the second.

First: Cc1cccc(N(C)C(=S)Oc2ccc3c(c2)CCC3)c1
Second: CCCOc1ccc2c(c1)CC[C@@H]1[C@@H]2CC[C@]2(C)C(OC)CC[C@@H]12 (stereo not given in full)
The “activity change, negative = inhibition” value of the first is higher: 4.49% for the first, -14.4% for the second.

For `CC(C)C(=O)Nc1cccc(C(F)(F)F)c1`, the “activity change, negative = inhibition” value was -0.175%.

Biological target: Protein phosphatase 1D (Homo sapiens) (UniProt O15297)
Assay: RapidFire Mass Spectrometry qHTS Assay for Modulators of WT P53-Induced Phosphatase 1 (WIP1) (AID 1347424);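 also: amount of dephosphorylated VEPPL-S-QETFS peptide product formed by WIP1; plate controls were DMSO wells for no effect and GSK830371 inhibitor control at 10 µM for full effect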
Conditions: WIP1 dephosphorylation of phosphopeptide, RapidFire MS; series mostly up to 63 µM; activity change, negative = inhibition: at the top concentration
Method in brief: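 WIP1 (10 nM final) was preincubated 1 h at room temperature with compounds in Tris-HCl pH 7.5, 30 mM MgCl2, TCEP, EGTA, BSA; 2 uM VEPPL-pS-QETFS phosphopeptide was added for 5 min, quenched with formic acid, and dephosphorylated product quantified by RapidFire MS.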

Protein phosphatase 1D (Homo sapiens), sequence (O15297 whole entry, looked up): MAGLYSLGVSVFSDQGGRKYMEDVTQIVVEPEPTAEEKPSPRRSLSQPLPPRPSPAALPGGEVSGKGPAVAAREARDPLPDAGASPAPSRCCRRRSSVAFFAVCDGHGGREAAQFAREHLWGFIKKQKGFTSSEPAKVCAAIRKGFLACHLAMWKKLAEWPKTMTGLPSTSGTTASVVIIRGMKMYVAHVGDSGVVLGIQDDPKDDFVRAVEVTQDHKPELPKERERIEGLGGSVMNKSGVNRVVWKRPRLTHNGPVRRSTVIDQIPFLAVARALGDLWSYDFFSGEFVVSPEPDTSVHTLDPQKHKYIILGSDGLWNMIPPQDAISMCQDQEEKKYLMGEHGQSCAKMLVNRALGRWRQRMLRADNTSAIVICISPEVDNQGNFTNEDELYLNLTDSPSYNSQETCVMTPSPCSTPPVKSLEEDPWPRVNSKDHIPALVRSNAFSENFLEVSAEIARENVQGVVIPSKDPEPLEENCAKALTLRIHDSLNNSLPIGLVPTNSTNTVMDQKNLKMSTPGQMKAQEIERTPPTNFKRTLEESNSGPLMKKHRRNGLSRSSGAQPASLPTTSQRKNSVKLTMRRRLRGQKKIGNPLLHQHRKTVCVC

`NCCCC(N)CC(=O)NCC1NC(=O)C(CO)NC(=O)C(N)CNC(=O)C(C2CCN=C(N)N2)NC(=O)C(=CNC(N)=O)NC1=O` (stereo not drawn) (H-[Dap]S[Dap](ξβ3hOrn)[ΔAla(3-NHCONH2)][X10]; lactam 1-C; configuration not given here) showed an activity change, negative = inhibition of 2.35% [at 0.505 µM].

Going from `Cn1cc(S(C)=O)c(=O)c2ccc(F)cc21` (stereo not given) to `Cc1ccc2c(Cl)cc(Cl)c(O)c2n1`, the “activity change, negative = inhibition” value falls from 18.7% to -2.28%.

First: CCN1CCN(C(=O)N[C@@H](C(=O)N[C@@H]2C(=O)N3[C@@H]2SC(C)(C)[C@H]3C(=O)O)c2ccccc2)C(=O)C1=O
Second: CC(=O)Nc1ccn(C2COC(COC(=O)c3ccccc3)O2)c(=O)n1 (stereo not given)
The “activity change, negative = inhibition” value of the first is lower: 0.78% for the first, 5.93% for the second.

First: CCCCNc1ccc(C(=O)OCCN(CC)CC)cc1
Second: CCCCOCCOC(=O)c1cccnc1
The “activity change, negative = inhibition” value of the first is higher: 8.23% for the first, -6.71% for the second.

Compared with `CCOC(=O)Cn1cccc1-c1nc(-c2ccc(OC)cc2)c(-c2ccc(OC)cc2)s1`, `COc1ccc(-n2nc(CCC(=O)N(C)O)cc2-c2ccc(Cl)cc2)cc1` is higher in “activity change, negative = inhibition” value: 0.926% for the first, 50.1% for the second.

Going from `NC(=O)NC1N=C([O][Al])NC1=O` (stereo not given) to `CCOC(=O)C(=O)c1csc(NC=O)n1`, the “activity change, negative = inhibition” value rises from -16.3% to 12.8%.

Compared with `C[N+]1(C)CCC(OC(=O)C(O)(c2ccccc2)C2CCCC2)C1` (stereo not given), `CC(C)(C)C1CCC(CC2=C(O)c3ccccc3C(=O)C2=O)CC1` (stereo not given) is lower in “activity change, negative = inhibition” value: -4.03% for the first, -7.43% for the second.

Compared with `CC(=O)O[C@H]1CC[C@@]2(C)C(=CC[C@@H]3[C@@H]2CC[C@]2(C)C(C(C)=O)=CC[C@@H]32)C1`, `CC(=O)[C@H]1CC[C@H]2[C@@H]3C=CC4=CC(=O)CC[C@@]4(C)[C@@H]3CC[C@]12C` is lower in “activity change, negative = inhibition” value: 18.7% for the first, 18.1% for the second.

Going from `CN(C)CCN(Cc1ccsc1)c1ccccn1` to `C[C@@H](C1=C(CCN(C)C)Cc2ccccc21)c1ccccn1`, the “activity change, negative = inhibition” value rises from 4.75% to 5.04%.

First: CCOC(=O)c1cc(=O)c2c(OCC(COc3cccc4oc(C(=O)OCC)cc(=O)c34)OC(=O)[C@@H](N)CCCCN)cccc2o1
Second: N=C(N)c1ccc(OCCCOc2ccc(C(=N)N)cc2)cc1
The “activity change, negative = inhibition” value of the first is higher: 14.9% for the first, -1.09% for the second.

Going from `CN1CCC(Nc2ncc3ncnc(Nc4ccc(F)c(Cl)c4)c3n2)CC1` to `CN1CCCN(C(c2ccccc2)c2ccc(Cl)cc2)CC1` (stereo not given), the “activity change, negative = inhibition” value rises from 12% to 26.2%.

First: COc1c(C)c2c(c(O)c1C/C=C(\C)CCC(=O)OCCN1CCOCC1)C(=O)OC2
Second: CCOC(=O)c1ccc(NC(=O)CN2CCCCC2)cc1
The “activity change, negative = inhibition” value of the first is lower: -6.91% for the first, 6.9% for the second.

Going from `Cc1onc(-c2c(Cl)cccc2Cl)c1C(=O)Cl` to `CC(C)C(=O)Nc1cccc(C(F)(F)F)c1`, the “activity change, negative = inhibition” value rises from -0.633% to 27.2%.

First: O=C(O)CCC(=O)OC[C@@H](NC(=O)C(Cl)Cl)[C@H](O)c1ccc([N+](=O)[O-])cc1
Second: CC(=O)N(CC(O)CO)c1c(I)c(C(=O)NCCO)c(I)c(C(=O)NCC(O)CO)c1I (stereo not given)
The “activity change, negative = inhibition” value of the first is lower: -9.97% for the first, 3.45% for the second.

Going from `c1ccc(C(O[C@H]2CCCN(CCc3ccc4c(c3)OCO4)C2)c2ccccc2)cc1` to `CC(CCc1ccc2c(c1)OCO2)NN` (stereo not given), the “activity change, negative = inhibition” value falls from 67.5% to 1.5%.

First: CC(C)(C)C(O)/C=C/c1ccc2c(c1)OCO2 (stereo not given)
Second: Cc1cccc(N(C)C(=S)Oc2ccc3c(c2)CCC3)c1
The “activity change, negative = inhibition” value of the first is higher: 22.4% for the first, 7.32% for the second.

First: CC(=O)CC/C=C(\C)CC/C=C(\C)CC/C=C(\C)CCC=C(C)C
Second: CO[C@@H]1[C@@H](OC)[C@H](C)[C@@](O)(CC(=O)O)O[C@H]1[C@H](C)[C@H]1O[C@@]2(CC[C@@](C)([C@H]3CC[C@@](C)([C@@H]4O[C@@H]([C@H]5O[C@](C)(O)[C@H](C)C[C@@H]5C)C[C@@H]4OC4C[C@H](OC)[C@@H](OC)[C@H](C)O4)O3)O2)C[C@H](O)[C@H]1C (stereo not given in full)
The “activity change, negative = inhibition” value of the first is higher: 51.7% for the first, 49% for the second.

First: OCc1cccnc1
Second: CO/N=C(/C(=O)N[C@@H]1C(=O)N2C(C(=O)[O-])=C(C[n+]3ccn4ncccc43)CS[C@H]12)c1nsc(N)n1
The “activity change, negative = inhibition” value of the first is higher: 19.3% for the first, -4.04% for the second.

Compared with `c1ccc2c(c1)CCc1ccccc1N2`, `CCCOc1ccc2c(c1)CC[C@@H]1[C@@H]2CC[C@]2(C)C(OC)CC[C@@H]12` (stereo not given in full) is higher in “activity change, negative = inhibition” value: 9.36% for the first, 20% for the second.
